The full ranking holds about 9,900 sequences; the median of “r (bound/input frequency ratio)” is about 0.7, and the highest 2% start at about 6.5. The sample as a whole holds a higher share of the highest values than the screen did.
B1: ENSMUSG00000032194.228|Kank2 (ssRNA)
RNA: GGGAGUUCUACAGUCCGACGAUCGCUUCGAUAUCCGCAUGCUAGUCCUCUCAAGUCUCCCUGUCGUAUCCAGAUCACAGCUGAACCCACUGGGCCUUGGCGCCAAACCUCAGCAGGGCAGCAUUGAGACUCAUGGACUAAAGGAAAGUGUUCACUCUUCUAGACAAGUGGGUCUCUUGGUUUGAUGGAGUCUUACUCCGCUUGAGUUUUGUAGAAGGGGUUUGUCUAAGGCAUAGAGGCUUGGUUGGCAUAAGAAAAUAAGAUGGACAGAUGGAUGGGUGGAUGGAUGGAUGGCUGAUUGAGUCUCUUGCGGUCGCACUAGUGUGGAAUUCUCGGGUGUCAAGG
B2: ENSMUSG00000032194.287|Kank2 (ssRNA)
RNA: GGGAGUUCUACAGUCCGACGAUCGCUUCGAUAUCCGCAUGCUAGUGGACGGAUGAGUGUGGGGUGGGUGGAUGGAUAAAUGAGCAAUGGAUGAGAAACUGGGUUGGCUGGUGGGUAGAUGUCAUGAUGGAGUCUUUGCACGUGUAUGAAACAGAAAACCAAACUUCAGGACAGACAGCUGCUGGUGUCUCUGGAUGCUCACAGCCUAGGGCACAUUUGAAAGGUCGUGCUCUGAGCUGAGCCCUGAGUUCCAGCCUUGUAGCCAGCAAGGGAGUUUAUUUAAGGUUCUGGAAGCAUCAGCUAUCUCUUGCGGUCGCACUAGUGUGGAAUUCUCGGGUGUCAAGG
B3: ENSMUSG00000032194.289|Kank2 (ssRNA)
RNA: GGGAGUUCUACAGUCCGACGAUCGCUUCGAUAUCCGCAUGCUAGUGUGGGGUGGGUGGAUGGAUAAAUGAGCAAUGGAUGAGAAACUGGGUUGGCUGGUGGGUAGAUGUCAUGAUGGAGUCUUUGCACGUGUAUGAAACAGAAAACCAAACUUCAGGACAGACAGCUGCUGGUGUCUCUGGAUGCUCACAGCCUAGGGCACAUUUGAAAGGUCGUGCUCUGAGCUGAGCCCUGAGUUCCAGCCUUGUAGCCAGCAAGGGAGUUUAUUUAAGGUUCUGGAAGCAUCAGCUAUGACCCAAAGCACCUCUUGCGGUCGCACUAGUGUGGAAUUCUCGGGUGUCAAGG
B4: ENSMUSG00000032194.282|Kank2 (ssRNA)
RNA: GGGAGUUCUACAGUCCGACGAUCGCUUCGAUAUCCGCAUGCUAGGAUGGAUGGACAGGUGGGUGGAUGGAUGGGUGGACGGAUGAGUGUGGGGUGGGUGGAUGGAUAAAUGAGCAAUGGAUGAGAAACUGGGUUGGCUGGUGGGUAGAUGUCAUGAUGGAGUCUUUGCACGUGUAUGAAACAGAAAACCAAACUUCAGGACAGACAGCUGCUGGUGUCUCUGGAUGCUCACAGCCUAGGGCACAUUUGAAAGGUCGUGCUCUGAGCUGAGCCCUGAGUUCCAGCCUUGUAGCCAGCAAGGGAGCUCUUGCGGUCGCACUAGUGUGGAAUUCUCGGGUGUCAAGG
B5: ENSMUSG00000032194.288|Kank2 (ssRNA)
RNA: GGGAGUUCUACAGUCCGACGAUCGCUUCGAUAUCCGCAUGCUAGGAUGAGUGUGGGGUGGGUGGAUGGAUAAAUGAGCAAUGGAUGAGAAACUGGGUUGGCUGGUGGGUAGAUGUCAUGAUGGAGUCUUUGCACGUGUAUGAAACAGAAAACCAAACUUCAGGACAGACAGCUGCUGGUGUCUCUGGAUGCUCACAGCCUAGGGCACAUUUGAAAGGUCGUGCUCUGAGCUGAGCCCUGAGUUCCAGCCUUGUAGCCAGCAAGGGAGUUUAUUUAAGGUUCUGGAAGCAUCAGCUAUGACCCACUCUUGCGGUCGCACUAGUGUGGAAUUCUCGGGUGUCAAGG
B6: ENSMUSG00000032194.283|Kank2 (ssRNA)
RNA: GGGAGUUCUACAGUCCGACGAUCGCUUCGAUAUCCGCAUGCUAAUGGACAGGUGGGUGGAUGGAUGGGUGGACGGAUGAGUGUGGGGUGGGUGGAUGGAUAAAUGAGCAAUGGAUGAGAAACUGGGUUGGCUGGUGGGUAGAUGUCAUGAUGGAGUCUUUGCACGUGUAUGAAACAGAAAACCAAACUUCAGGACAGACAGCUGCUGGUGUCUCUGGAUGCUCACAGCCUAGGGCACAUUUGAAAGGUCGUGCUCUGAGCUGAGCCCUGAGUUCCAGCCUUGUAGCCAGCAAGGGAGUUUAUUCUCUUGCGGUCGCACUAGUGUGGAAUUCUCGGGUGUCAAGG
B7: ENSMUSG00000032194.230|Kank2 (ssRNA)
RNA: GGGAGUUCUACAGUCCGACGAUCGCUUCGAUAUCCGCAUGCUACUCCCUGUCGUAUCCAGAUCACAGCUGAACCCACUGGGCCUUGGCGCCAAACCUCAGCAGGGCAGCAUUGAGACUCAUGGACUAAAGGAAAGUGUUCACUCUUCUAGACAAGUGGGUCUCUUGGUUUGAUGGAGUCUUACUCCGCUUGAGUUUUGUAGAAGGGGUUUGUCUAAGGCAUAGAGGCUUGGUUGGCAUAAGAAAAUAAGAUGGACAGAUGGAUGGGUGGAUGGAUGGAUGGCUGAUUGAGUGGGUGGGUGGGUCUCUUGCGGUCGCACUAGUGUGGAAUUCUCGGGUGUCAAGG
B8: ENSMUSG00000028439.220|Fam219a (ssRNA)
RNA: GGGAGUUCUACAGUCCGACGAUCGCUUCGAUAUCCGCAUGCUAUCCCUGAGCUCCUAAGCAAUUCCCAGGCUUCUCUAGGGCUUCAGUUCUCACAACUGGAAAAUAAAGAGUAGCUGACAUCACCGACAGAGUCUUUUCAUACCAGAAGGAAUUUCUUCACAGGAGUUUCUGCAAAAGACUAUGACAUCUGUGUGUCUGUGGUCUCACGAGGUACCUGGAGGUGUAUGUGCACGGACAUGGGAAGUACGUGAAGAUUUAUUUCGGGAAAAGUGGUGUGUGUGUAGCUGUACUGGGUGUCAUGUCUCUUGCGGUCGCACUAGUGUGGAAUUCUCGGGUGUCAAGG
B9: ENSMUSG00000028439.221|Fam219a (ssRNA)
RNA: GGGAGUUCUACAGUCCGACGAUCGCUUCGAUAUCCGCAUGCUAAGCUCCUAAGCAAUUCCCAGGCUUCUCUAGGGCUUCAGUUCUCACAACUGGAAAAUAAAGAGUAGCUGACAUCACCGACAGAGUCUUUUCAUACCAGAAGGAAUUUCUUCACAGGAGUUUCUGCAAAAGACUAUGACAUCUGUGUGUCUGUGGUCUCACGAGGUACCUGGAGGUGUAUGUGCACGGACAUGGGAAGUACGUGAAGAUUUAUUUCGGGAAAAGUGGUGUGUGUGUAGCUGUACUGGGUGUCAUGUAUGCUGCUCUUGCGGUCGCACUAGUGUGGAAUUCUCGGGUGUCAAGG
B10: ENSMUSG00000028439.219|Fam219a (ssRNA)
RNA: GGGAGUUCUACAGUCCGACGAUCGCUUCGAUAUCCGCAUGCUAGCAUUCUCCCUGAGCUCCUAAGCAAUUCCCAGGCUUCUCUAGGGCUUCAGUUCUCACAACUGGAAAAUAAAGAGUAGCUGACAUCACCGACAGAGUCUUUUCAUACCAGAAGGAAUUUCUUCACAGGAGUUUCUGCAAAAGACUAUGACAUCUGUGUGUCUGUGGUCUCACGAGGUACCUGGAGGUGUAUGUGCACGGACAUGGGAAGUACGUGAAGAUUUAUUUCGGGAAAAGUGGUGUGUGUGUAGCUGUACUGGGUGCUCUUGCGGUCGCACUAGUGUGGAAUUCUCGGGUGUCAAGG
B11: ENSMUSG00000032194.229|Kank2 (ssRNA)
RNA: GGGAGUUCUACAGUCCGACGAUCGCUUCGAUAUCCGCAUGCUAUCAAGUCUCCCUGUCGUAUCCAGAUCACAGCUGAACCCACUGGGCCUUGGCGCCAAACCUCAGCAGGGCAGCAUUGAGACUCAUGGACUAAAGGAAAGUGUUCACUCUUCUAGACAAGUGGGUCUCUUGGUUUGAUGGAGUCUUACUCCGCUUGAGUUUUGUAGAAGGGGUUUGUCUAAGGCAUAGAGGCUUGGUUGGCAUAAGAAAAUAAGAUGGACAGAUGGAUGGGUGGAUGGAUGGAUGGCUGAUUGAGUGGGUGGCUCUUGCGGUCGCACUAGUGUGGAAUUCUCGGGUGUCAAGG
B12: ENSMUSG00000032194.281|Kank2 (ssRNA)
RNA: GGGAGUUCUACAGUCCGACGAUCGCUUCGAUAUCCGCAUGCUAAUGAAUGGAUGGAUGGACAGGUGGGUGGAUGGAUGGGUGGACGGAUGAGUGUGGGGUGGGUGGAUGGAUAAAUGAGCAAUGGAUGAGAAACUGGGUUGGCUGGUGGGUAGAUGUCAUGAUGGAGUCUUUGCACGUGUAUGAAACAGAAAACCAAACUUCAGGACAGACAGCUGCUGGUGUCUCUGGAUGCUCACAGCCUAGGGCACAUUUGAAAGGUCGUGCUCUGAGCUGAGCCCUGAGUUCCAGCCUUGUAGCCAGCACUCUUGCGGUCGCACUAGUGUGGAAUUCUCGGGUGUCAAGG
B13: ENSMUSG00000004113.145|Cacna1b (ssRNA)
RNA: GGGAGUUCUACAGUCCGACGAUCGCUUCGAUAUCCGCAUGCUAAAAUAGCACAUGUAUGUAGAGAUGCGCUCAAGGGCCUGCCUUUCACCUACACUGUCACCAUAACAGGGACCAAAUCUGGAGGAUGUCCUUGCUGUUGAUUCUGGUUUUCAGUCACAACACUUUCACUGUUUGUCAUUUCUAUGUAGUUGAUCUAGAAAAAGCAGAAAUCAAAACAGGAAAGGAAAUGUUUGUGUAACUUUAAAAAAAAAGUCAACAUGUAGGAAGGUCUCCAUUUUGCAUUGUUUCUGUGUCUUGUAUGCCUCUUGCGGUCGCACUAGUGUGGAAUUCUCGGGUGUCAAGG

Target: TDP-43 (Homo sapiens, UniProt Q13148 1-414)
Assay: RNA Bind-n-Seq with designed 260-mer pool; 25 mM Tris-HCl, 150 mM KCl, 3 mM MgCl2, BSA (printed 500 mg/mL), 20 units/mL SUPERase IN; pH not stated; 500 nM RNA pool, 1 h, 4 C; TDP-43 5, 50, 500 nM; high values mean tight binding
Details: protein: recombinant; tags: SBP (GST cleaved off with PreScission; pGEX-GST-SBP)
Procedure, shortened: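 For each oligo, R gives binding as its mapped-read-normalized abundance after pulldown divided by its abundance in input. Bead-captured SBP-tagged TDP-43 (5, 50 or 500 nM) was incubated with 500 nM of an in vitro-transcribed 260-nt 3′ UTR oligo pool for 1 h at 4 °C in 25 mM Tris-HCl, 150 mM KCl, 3 mM MgCl2, BSA and SUPERase IN on streptavidin beads. Washed, biotin-eluted RNA was reverse transcribed, PCR-amplified and sequenced.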

Chain of TDP-43 (Q13148 whole entry): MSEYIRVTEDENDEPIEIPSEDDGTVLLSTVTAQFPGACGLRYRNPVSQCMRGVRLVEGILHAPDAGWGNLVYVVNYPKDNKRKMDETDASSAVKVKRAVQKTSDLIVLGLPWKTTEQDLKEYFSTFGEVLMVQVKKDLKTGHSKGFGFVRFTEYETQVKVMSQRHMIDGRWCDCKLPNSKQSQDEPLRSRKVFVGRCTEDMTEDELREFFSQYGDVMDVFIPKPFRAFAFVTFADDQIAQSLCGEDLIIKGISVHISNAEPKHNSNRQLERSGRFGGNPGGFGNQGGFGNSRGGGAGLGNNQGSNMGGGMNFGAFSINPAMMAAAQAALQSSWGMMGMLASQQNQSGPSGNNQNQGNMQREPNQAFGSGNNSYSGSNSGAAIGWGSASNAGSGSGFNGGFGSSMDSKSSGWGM

Point of comparison: B10, binding signal 1.85 R (bound/input frequency ratio). Against it:
- B1 — higher, 7.26 R (bound/input frequency ratio)
- B2 — higher, 5.94 R (bound/input frequency ratio)
- B3 — higher, 3.69 R (bound/input frequency ratio)
- B4 — higher, 6.52 R (bound/input frequency ratio)
- B5 — higher, 6.68 R (bound/input frequency ratio)
- B6 — higher, 3.66 R (bound/input frequency ratio)
- B7 — higher, 4.66 R (bound/input frequency ratio)
- B8 — higher, 6.53 R (bound/input frequency ratio)
- B9 — higher, 2.59 R (bound/input frequency ratio)
- B11 — higher, 4.54 R (bound/input frequency ratio)
- B12 — higher, 6.24 R (bound/input frequency ratio)
- B13 — lower, 0.241 R (bound/input frequency ratio)
